# Screening data (PubChem BioAssay)
# Rows were chosen to be rich in hits. Some 12% of all compounds tested hit in one or more screens of this group.
# USP28 inh – inhibitors of human USP28 deubiquitinase | Q96RU2 | purified USP28, Ub-rhodamine cleavage fluorescence, 30 min | inhibition, % at 25 µM | 47,000 compounds, 3% hits | AID 1645857
# Target sequence (Q96RU2 whole entry, looked up): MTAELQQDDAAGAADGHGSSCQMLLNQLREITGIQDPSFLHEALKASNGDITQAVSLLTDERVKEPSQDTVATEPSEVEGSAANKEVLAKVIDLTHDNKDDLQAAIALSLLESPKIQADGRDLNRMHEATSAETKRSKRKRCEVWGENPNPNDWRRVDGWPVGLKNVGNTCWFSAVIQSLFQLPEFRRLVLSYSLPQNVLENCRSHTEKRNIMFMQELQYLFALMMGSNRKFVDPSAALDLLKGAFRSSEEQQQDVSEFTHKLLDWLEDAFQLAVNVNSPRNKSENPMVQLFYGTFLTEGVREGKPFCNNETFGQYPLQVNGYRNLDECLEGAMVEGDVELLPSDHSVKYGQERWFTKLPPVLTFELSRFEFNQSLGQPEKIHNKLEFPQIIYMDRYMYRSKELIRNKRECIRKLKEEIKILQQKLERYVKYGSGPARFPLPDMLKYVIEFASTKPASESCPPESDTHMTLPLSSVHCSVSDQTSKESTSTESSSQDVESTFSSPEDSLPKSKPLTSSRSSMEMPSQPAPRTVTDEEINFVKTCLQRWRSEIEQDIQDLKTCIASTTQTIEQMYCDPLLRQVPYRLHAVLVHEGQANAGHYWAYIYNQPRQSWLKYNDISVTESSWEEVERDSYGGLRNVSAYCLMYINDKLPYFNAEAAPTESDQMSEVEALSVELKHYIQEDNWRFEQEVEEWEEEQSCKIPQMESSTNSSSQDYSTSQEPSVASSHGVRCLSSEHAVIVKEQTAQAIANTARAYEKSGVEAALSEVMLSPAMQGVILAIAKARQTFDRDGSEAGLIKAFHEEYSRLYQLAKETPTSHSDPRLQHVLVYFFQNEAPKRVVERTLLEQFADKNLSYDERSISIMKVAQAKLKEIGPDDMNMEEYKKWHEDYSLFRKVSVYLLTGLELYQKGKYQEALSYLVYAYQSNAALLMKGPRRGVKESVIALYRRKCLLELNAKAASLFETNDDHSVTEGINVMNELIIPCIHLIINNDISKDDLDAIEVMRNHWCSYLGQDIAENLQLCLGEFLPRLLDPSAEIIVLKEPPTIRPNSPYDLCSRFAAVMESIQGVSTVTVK
# OTUD3 block – blocks human OTUD3 ubiquitin-rhodamine cleavage; Q5T2D3; purified OTUD3, Ub-rhodamine fluorescence, 2 h; inhibition, % at 25 µM; 47,000 compounds, 0.7% hits
# USP17 block – inhibitors of human USP17 deubiquitinase | purified USP17, Ub-rhodamine cleavage fluorescence, 3 h | A8MUK1 | inhibition, % at 50 µM | 47,000 compounds, 6.5% hits
# USP30 inh – inhibitors of human USP30 deubiquitinase; AID 1645860; 47,000 compounds, 5.3% hits; inhibition, % at 25 µM; purified USP30, Ub-rhodamine cleavage fluorescence
# An asterisk follows results filed as active; . = no result given. No stated cut-off is given here; in the data, active means inhibition above about 30%; inactive means the rest.
SMILES,USP28 inh,OTUD3 block,USP17 block,USP30 inh
COc1cnc(CSc2nccc(C)n2)cc1OCC(=O)Nc1ccccc1F,0,4,-9,6
O=C(c1nnn(Cc2ccc(Cl)cc2)c1-n1cccc1)N1CCCC1,76*,16,26,14
O=C(CSc1nnc2sc3ccccc3n12)NCc1ccc2c(c1)OCO2,-1,6,32*,20
O=C(Nc1ccc(OC(F)(F)F)cc1)NC1CCCc2ccccc21 (centres undefined),-1,2,-3,-3
O=C(Nc1ncc2c(n1)CC(c1ccco1)CC2=O)c1ccco1 (centres undefined),-6,-1,-18,-54
Cc1sc(NC(=O)CN2CCCCCC2)nc1-c1ccc2c(c1)CCN2C(=O)C(C)C,0,-2,21,-18
CCOC(=O)c1cc2c(ccn2C)n1CC(=O)N(Cc1ccc(Cl)cc1)c1ccccc1,-10,-34,43*,-160
CCCCC/C=C/C=C/C(=O)O,-7,-10,-6,0
CC(=O)N1CC2(CCN(C(=O)C(C)(C)NC(=O)OCc3ccccc3)CC2)CC1C(=O)O (centres undefined),3,5,4,2
COc1ccc(Cn2c3c(c(=O)[nH]c2=O)CN(CCc2ccccc2)CN3)cc1,-1,0,3,-5
Cc1noc2ncc(-c3nnc(-c4ccc5ccccc5n4)o3)cc12,-36,-35,6,-180
O=C(NCCc1ccccn1)c1cn2ccnc(-c3ccc(F)cc3)c2n1,4,8,21,56*
Cc1nc2c(-c3ccncc3)nsc2c(=O)n1CC(=O)Nc1ccccc1F,-67,-65,46*,-332
Cc1ccc(C(=O)c2cn(CC(=O)Nc3ccccc3)c3ccccc3c2=O)cc1,23,16,37*,35*
Cn1nc(C2CCCN(C(=O)CCC3CCCC3)C2)c2nccnc21 (centres undefined),12,15,-19,16
O=C(Cn1cnc2ccccc2c1=O)NC1CCCC1,-3,-7,-1,-8
CSCCC(NC(=O)c1sccc1C)c1nnc2ccccn12 (centres undefined),13,12,15,41*
Cc1ccc(S(=O)(=O)N2CCC(c3c(C)[nH]c4ccccc34)CC2)cc1,3,0,10,-28
CCOc1ccccc1N(CC(=O)NC1CCCCC1)C(=O)c1ccc2c(c1)OCCO2,-5,2,0,13
Cc1ccc(C)c(NCc2cc(=O)n3c(C)csc3n2)c1,27,10,9,1
O=c1[nH]c(=O)n(Cc2ccco2)c2c1CN(Cc1ccccc1)CN2,-1,2,-7,-21
CC(=O)Nc1onc(C)c1-c1ccc(C)c(S(=O)(=O)Nc2ccc(F)cc2)c1,13,8,-1,14
CCOc1ccc(S(=O)(=O)N2CCC(C(=O)Nc3ccc(N4CCOCC4)cc3)CC2)cc1,-24,-11,-9,-2
COc1cccc(CC(C#N)(Cc2cccc(OC)c2)c2nc3ccccc3n2C)c1,15,12,0,12
CCOC(=O)Cn1c(-c2ccc(Cl)cc2)ccc(C#N)c1=O,16,14,14,30*
SMILES,USP28 inh,OTUD3 block,USP17 block,USP30 inh
CSc1ccccc1NC(=O)c1ccc(-n2cccn2)nn1,13,9,62*,41*
COc1cc(OC)cc(C(=O)Nc2ccc3oc(-c4ccc5ccccc5c4)nc3c2)c1,0,14,33*,-19
CC(C)CCN1[C@H]2CCN(C(=O)c3cnccn3)CC[C@@H]2Oc2ccccc2S1(=O)=O,-8,-4,-11,-17
CC(OC(=O)CNC(=O)c1ccc(Br)cc1)C(=O)Nc1ccc2c(c1)OCCO2 (centres undefined),23,16,66*,24
Cc1cc(O)c2c(c1)C(=O)c1cc(O)cc(O)c1C2=O,-86,-84,2,-486
COc1ccc(NC(=O)c2ccc3c(c2)C2C4CCC(C4)C2C(c2ccccc2)N3)cc1 (centres undefined),0,4,11,39*
CCc1ccc(S(=O)(=O)N2Cc3c(Cn4ccnc4)nn(C)c3C2)cc1,2,12,-12,15
O=C(COc1ncnc2ccccc12)Nc1ccc2c(c1)OC1(CCCC1)O2,26,20,60*,10
Fc1cccc(Cc2nc(-c3ccc4nncn4c3)no2)c1,.,-5,-3,.
Cc1cccc(NC(=O)c2cc3cccnc3n(C)c2=O)c1,31*,-4,-1,-36
Cc1cccc(CNC(=O)c2cccc(-c3cnc(N4CCCC4)nc3)c2)c1,-7,0,-3,7
CC(C)CN1CCOC(CNC(=O)c2ccc(Br)cc2)C1 (centres undefined),2,19,0,7
CCCCCC1OC(=O)c2c(C)cccc2Oc2ccc(O)c(CO)c2/C=C/C1O (centres undefined),47*,20,23,19
CCN[C@H]1C[C@@H](c2ccccc2)OC2(CCN(Cc3cn(C)nc3C)CC2)C1,9,13,31*,14
COc1ccc(CNC(=O)CCCc2nnc3c(=O)n(-c4cc(C)cc(C)c4)ccn23)cc1,9,24,39*,-1
CSc1nc(C)c2c(n1)N(c1ccc(C(C)C)cc1)CC2,3,7,41*,13
C=C(CCC(C)(C)/C=C/CC/C(C)=C/COC(COP(=O)(O)O[C@@H]1OC(C(N)=O)[C@@](C)(O)[C@H](OC(N)=O)C1O[C@@H]1OC(CO[C@@H]2OC(CO)[C@H](O)[C@H](O)C2O)[C@H](O[C@@H]2OC(CO)[C@H](O[C@@H]3OC(C(=O)NC4=C(O)CCC4=O)[C@H](O)[C@H](O)C3O)[C@H](O)C2NC(C)=O)C(O)[C@@H]1NC(C)=O)C(=O)O)CC1C(=C)CCCC1(C)C (some centres undefined),44*,-16,-8,-137
Nc1nc(N2CCN(c3ccc(Cl)cc3)CC2)c2[nH]cnc2n1,-4,-9,42*,16
CC(C)Cc1nc2sc3c(NCCN4CCOCC4)ncnc3c2c2c1CCC2,82*,-15,-13,-64
Cc1noc(-c2ccc3nnc(CC(=O)Nc4ccc(F)c(C)c4)n3c2)n1,-14,-5,-9,-36
CCCn1c(-c2ccc(CC)cc2)cn2c(-c3ccccc3)c(-c3ccccc3)nc12,17,17,33*,15
Cc1cc(Oc2ccc(F)cc2F)nc2ccccc12,31*,5,-3,-1
Cc1ccc(NC(=O)c2ccc(C)c(C)c2)cc1C,40*,12,26,25
CCC(C)c1ccc(N(C(=O)c2ccco2)C(C(=O)NC2CCCC2)c2ccc(N3CCOCC3)cc2)cc1 (centres undefined),10,-2,12,48*
Cc1cc(=O)n2[nH]c(CN(C(=O)c3ccco3)c3ccc(Cl)cc3)nc2n1,9,7,7,1
Cc1cc2n(n1)CCCN2C(=O)Nc1cc(Cl)ccc1Cl,0,7,-18,4
O=C(CSc1ccc2nnc(CCNS(=O)(=O)c3ccccc3)n2n1)Nc1ccc(OC(F)(F)F)cc1,1,-10,0,-32
O=C1CC(C(=O)Nc2ccccc2F)n2ncc(-c3ccccc3)c2N1 (centres undefined),18,9,44*,8
